According to the supplement of paper PMC6555819:

These sequences were tested on PPARg DBDmut:RXRa IVT, anti-PPARg (DBD mutation: PPARg1 K132A/R137A, NR concentration 270 nM, RXRa partner concentration 90 nM) (assay: PBM binding z-score (relative to random genomic background probes); higher = stronger binding; sequences stand for … in GC…GCGATTGACAGCGTAGAATGAAGG).
How it was run: (§1)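 Binding buffer was PBS pH 7.4 with 2% milk, 0.02% Triton X-100, 1 mM DTT, 0.2 mg/mL BSA and 0.4 mg/ml salmon testes DNA. In it, ligand-free nuclear receptor dimers were incubated 1 h on custom Agilent 4×180K protein-binding microarrays carrying double-stranded probes. Antibodies against each partner (one per run) detected binding, and z-scores were calculated against random background probes after regression normalization of scanned fluorescence.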

| Sequence | PBM binding z-score |
| --- | --- |
| CCACGGAGGACAGAAGGTCAGAGCTGTCCGCTTT | -0.839 |
| ATCTCGAGGTAAAGTTCAGTGAAAGATCGATAGA | 0.853 |
| CCAGACAGGTGTAAGGTAACTCAGTCTGGTACGC | -0.287 |
| CGAACTAGGTCATCCAGGACAGTGTATACATTGA | 2.41 |
| CGAACTAGGTCATCCAGGGCAGTGAATACATTGA | 5.35 |
| GCTTTCGGGTCAAAGGTTATAGCATGAATAGAAT | 1.23 |
| GCGACTGGGGTAAAGCAGGTTACCATAAGGTTGG | -0.328 |
| AGAATGAGGTTATGAAGATCAGGGAATTGCGGTC | 0.386 |
| GGAACGAGGGAAAAGTTGATAGCATCTGTCGACG | -0.986 |
| ATATGTAGGTTAGCTGGGTTCATTCAGACTAGGC | 1.92 |
| AGAATGAGGTTATAAGTAGATCAGGGAAGAAAGT | 0.674 |
| TCTAGCAGGCCAAAGGGTCACTCAAGAGGTACGG | -0.396 |
| GCGACTGGGGCAAAGCAAGTTACCATAAGGTTGG | -0.185 |
| GTACCAAGGTGAATAGGACGTTGATGAGTAGGCG | 0.467 |
| TCAAGTAGGTTACCAATGGGGCATTCAGCTTTCT | 0.706 |
| TCATATAGGTACTACAGGTGAAAGTCGGCATCTA | 0.618 |
| TCATATAAGTAAACAGGTGAAAGTCCGTAAGTTA | 0.554 |
| TCATGTAGGTAAATGCTAGGTGAAAGTCCGATCT | 0.811 |
| CCTTACGGGTCACGAGGTTATAGGACGACGAGCG | 1.39 |
| ATATCAAGGTGATCGTGAGGTCGTTGATACTAAC | 1.01 |

| Sequence | PBM binding z-score |
| --- | --- |
| TAGCCTAGGTCATGCGGGCCACTATAGTGTCGGC | -0.194 |
| GTACCAAGGTGAAGAGGTCGTTGATGAGTAGGCG | -0.57 |
| CCTAGTTGGTCAAAGTCACACACGCTATAGGTAC | 0.647 |
| TCTTGTAGATCAAGCACGTTAAGAAAGCCTGAGT | 0.449 |
| TTACCAAGGTGAGAGGTCGTTGATGCACGCCTTG | 0.616 |
| TCTTGTAGATCAAAGGCTAAGAAAGCCGAAGCCT | 0.137 |
| TAGCCTAGGTCAGAACGGGCCAGTATACGCTATA | -0.735 |
| ATCGAAAGGTCGAAGGCGAGTATACCCACCCGAA | 0.286 |
| CCTAGCAAGCCAATCTGGGTCACTCAAGGCTTGA | -0.252 |
| CCGAGTTGGTCAGGAGGTCACACACCGGATATGA | 0.01 |
| AGAGACAGGTGAGTGAAGGTAACTCAGCTGGACG | 0.635 |
| GCTCGGCGGACAAGGTCAGAGCTTTGTCCGTAGA | -1.6 |
| ACTAGCAGGCCAAGTTTGGGCCACTCAAACAAAG | -1.11 |
| ACTAGCAGGCCAAGTTTGGGTCACTCAGACAAAG | -0.577 |
| CCTTACGGGTCACTCCAGGGTATAGCATCGGAGT | -0.61 |
| GGAACGAGGGCAATTTGATAGCAGAGTTTGATGG | -0.942 |
| CGTCCAAGGTCATAGGAGGTCAGTTAAGACAGAT | 0.532 |
| CGTCCAAGGTGAGCAGGTCAGTGAAAGCGACGTG | -0.318 |
| GCTAGTTGGTCAGTAAAAGGTCACACATCGGTCG | 0.0513 |

What follows are sequences tested on PPARg DBDmut IVT, anti-PPARg (DBD mutation: PPARg1 K132A/R137A, NR concentration 270 nM) in the same assay as above.
How it was run: as §1

| Sequence | PBM binding z-score |
| --- | --- |
| CCACGGAGGACAGAAGGTCAGAGCTGTCCGCTTT | -1.85 |
| ATCTCGAGGTAAAGTTCAGTGAAAGATCGATAGA | 0.574 |
| CCAGACAGGTGTAAGGTAACTCAGTCTGGTACGC | -0.728 |
| CGAACTAGGTCATCCAGGACAGTGTATACATTGA | 1.17 |
| CGAACTAGGTCATCCAGGGCAGTGAATACATTGA | 1.78 |
| GCTTTCGGGTCAAAGGTTATAGCATGAATAGAAT | 1.1 |
| GCGACTGGGGTAAAGCAGGTTACCATAAGGTTGG | -0.991 |
| AGAATGAGGTTATGAAGATCAGGGAATTGCGGTC | -0.347 |
| GGAACGAGGGAAAAGTTGATAGCATCTGTCGACG | -1.13 |
| ATATGTAGGTTAGCTGGGTTCATTCAGACTAGGC | 2.15 |
| AGAATGAGGTTATAAGTAGATCAGGGAAGAAAGT | 0.782 |
| TCTAGCAGGCCAAAGGGTCACTCAAGAGGTACGG | -0.432 |
| GCGACTGGGGCAAAGCAAGTTACCATAAGGTTGG | -1.06 |
| GTACCAAGGTGAATAGGACGTTGATGAGTAGGCG | 0.284 |
| TCAAGTAGGTTACCAATGGGGCATTCAGCTTTCT | -0.182 |
| TCATATAGGTACTACAGGTGAAAGTCGGCATCTA | 1.02 |
| TCATATAAGTAAACAGGTGAAAGTCCGTAAGTTA | 1.07 |
| TCATGTAGGTAAATGCTAGGTGAAAGTCCGATCT | 1.12 |
| CCTTACGGGTCACGAGGTTATAGGACGACGAGCG | 0.939 |
| ATATCAAGGTGATCGTGAGGTCGTTGATACTAAC | 1.33 |

| Sequence | PBM binding z-score |
| --- | --- |
| TAGCCTAGGTCATGCGGGCCACTATAGTGTCGGC | 0.594 |
| GTACCAAGGTGAAGAGGTCGTTGATGAGTAGGCG | -0.181 |
| CCTAGTTGGTCAAAGTCACACACGCTATAGGTAC | 0.822 |
| TCTTGTAGATCAAGCACGTTAAGAAAGCCTGAGT | 0.566 |
| TTACCAAGGTGAGAGGTCGTTGATGCACGCCTTG | 0.0764 |
| TCTTGTAGATCAAAGGCTAAGAAAGCCGAAGCCT | 0.157 |
| TAGCCTAGGTCAGAACGGGCCAGTATACGCTATA | -1.15 |
| ATCGAAAGGTCGAAGGCGAGTATACCCACCCGAA | 0.268 |
| CCTAGCAAGCCAATCTGGGTCACTCAAGGCTTGA | -0.0798 |
| CCGAGTTGGTCAGGAGGTCACACACCGGATATGA | 0.0417 |
| AGAGACAGGTGAGTGAAGGTAACTCAGCTGGACG | -0.659 |
| GCTCGGCGGACAAGGTCAGAGCTTTGTCCGTAGA | -1.83 |
| ACTAGCAGGCCAAGTTTGGGCCACTCAAACAAAG | -0.696 |
| ACTAGCAGGCCAAGTTTGGGTCACTCAGACAAAG | -0.242 |
| CCTTACGGGTCACTCCAGGGTATAGCATCGGAGT | -0.915 |
| GGAACGAGGGCAATTTGATAGCAGAGTTTGATGG | -0.307 |
| CGTCCAAGGTCATAGGAGGTCAGTTAAGACAGAT | 0.526 |
| CGTCCAAGGTGAGCAGGTCAGTGAAAGCGACGTG | -0.865 |
| GCTAGTTGGTCAGTAAAAGGTCACACATCGGTCG | 0.435 |
